This note sets out measurements from PubChem BioAssay (NCATS).

Records with an inconclusive call do not appear. The source made the active and inactive calls. The call rests on the fitted dose curve; in most records, active means well fitted cell-killing curve with a large enough effect; inconclusive means small, poorly fitted or top-dose-only effect, or effect the other way; inactive means no such curve, though single readings can be large or run the other way.

The nature of assay [1]: Quantitative High-Throughput drug screen in 47 multiple myeloma cell lines against the NCATS MIPE library collection: U266_ATCC cell viability assay (AID 1919864). Further: nearly all actives have a fitted effect of over 35% in size. Put shortly: (§1)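 qHTS format: cells plated (500/well), pin-dosed with MIPE 4.0 compounds, kept 48 h at 37 °C. Readout was CellTiter-Glo luminescence, median RLU.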
Assay [2] is described as follows: Quantitative High-Throughput drug screen in 47 multiple myeloma cell lines against the NCATS MIPE library collection: PE2_PLB cell viability assay (AID 1919869). Further: nearly all actives have a fitted effect of over 35% in size. An outline of the steps: as §1
Assay [3] in a line: Quantitative High-Throughput drug screen in 47 multiple myeloma cell lines against the NCATS MIPE library collection: PCM6_Riken cell viability assay (AID 1919870). Further: nearly all actives have a fitted effect of over 30% in size. Put shortly:
as §1

The nature of assay [4]: Quantitative High-Throughput drug screen in 47 multiple myeloma cell lines against the NCATS MIPE library collection: RPMI8226_ATCC cell viability assay (AID 1919871). Further: nearly all actives have a fitted effect of over 30% in size. An outline of the steps:
as §1

Assay [5] can be described thus: Quantitative High-Throughput drug screen in 47 multiple myeloma cell lines against the NCATS MIPE library collection: XG6_PLB cell viability assay (AID 1919865). Further: nearly all actives have a fitted effect of over 40% in size. An outline of the steps:
as §1

Assay [6] is described as follows: Quantitative High-Throughput drug screen in 47 multiple myeloma cell lines against the NCATS MIPE library collection: XG1_PLB cell viability assay (AID 1919866). Further: nearly all actives have a fitted effect of over 35% in size. Put shortly: as §1
The nature of assay [7]: Quantitative High-Throughput drug screen in 47 multiple myeloma cell lines against the NCATS MIPE library collection: UTMC2_PLB cell viability assay (AID 1919868). Further: nearly all actives have a fitted effect of over 55% in size. Conditions: CellTiter-Glo ATP luminescence, 48 h; viability (% of DMSO control): at 45.8 µM (top of the series). Put shortly: as §1
(ATP-based viability assays read luminescence as a measure of living cells.)

Assay [8] can be described thus: Quantitative High-Throughput drug screen in 47 multiple myeloma cell lines against the NCATS MIPE library collection: VP6_DJ cell viability assay (AID 1919867). Further: nearly all actives have a fitted effect of over 40% in size. An outline of the steps: as §1
Assay [9] is described as follows: Quantitative High-Throughput drug screen in 47 multiple myeloma cell lines against the NCATS MIPE library collection: OPM2_DSMZ cell viability assay (AID 1919872). Further: nearly all actives have a fitted effect of over 30% in size. An outline of the steps:
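CellTiter-Glo ATP luminescence gave viability after 48 h compound treatment at 37C of 500 multiple myeloma cells per well. Normalisation used DMSO-only wells as 100% and media-only wells as 0% viability; primary qHTS of approved and investigational drugs.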
Potency means the concentration at half of the fitted maximal effect.

`Cc1ccc2c(=O)c3cccc(CC(=O)O)c3oc2c1C`: the Potency in assay [1] is 18.7 µM (active); in assay [2], 20.9 µM (active); in assay [3], 23.5 µM (active). The Potency result in assay [4] is “inactive”.
For `CCOC(=O)[C@@H](N)CCC(=O)N[C@@H](CSCc1ccccc1)C(=O)N[C@@H](C(=O)OCC)c1ccccc1`, the Potency in assay [5] was 11.8 µM (active); in assay [6] it was 23.5 µM (active); in assay [7] it was 23.5 µM (active); in assay [2], 20.9 µM (active). Besides, in assay [4], the Potency entry was “inactive”.
On to `O=C(CC12CC3CC(CC(C3)C1)C2)Nc1cccc2nc(NCCNCCO)ccc12`, for which the Potency in assay [5] is 1.18 µM (active); in assay [6] it was 2.96 µM (active); in assay [8], 4.69 µM (active); in assay [7], 3.32 µM (active); in assay [2], 7.43 µM (active); in assay [3], 7.43 µM (active).
For `C[C@@H]1[C@H](O)[C@@H](C)C=CC=CC=CC=CC=CC=CC=C[C@H](O[C@@H]2O[C@H](C)[C@H](O)[C@H](N)[C@@H]2O)C[C@@H]2O[C@](O)(C[C@@H](O)C[C@@H](O)[C@H](O)CC[C@@H](O)C[C@@H](O)CC(=O)O[C@H]1C)C[C@H](O)[C@@H]2C(=O)O`, the Potency entry in assay [5] was “inactive”. Also, the figures for the Potency in [6], in assay [8] and in assay [3] were 2.96 µM (active), 3.72 µM (active) and 3.32 µM (active), respectively.
For the molecule `Clc1ccc(C2(c3ccc(-c4cn[nH]c4)cc3)CCNCC2)cc1`, the Potency in assay [5] was 3.72 µM (active); in assay [6], 18.7 µM (active); in [8] it was 13.2 µM (active); in assay [7], 0.148 µM (active); in [2], 11.8 µM (active); in assay [3], 6.62 µM (active). For the same molecule, in assay [9], the Potency is 26.4 µM (active).
`CCCCCOC(=O)Nc1nc(=O)n([C@@H]2O[C@H](C)[C@@H](O)C2O)cc1F` (stereo partly specified): the Potency in [5] was 3.32 µM (active); in [6], 18.7 µM (active); in assay [8], 2.64 µM (active). Moreover, the Potency result in assay [7], in assay [2], in assay [3], in [4] and in [9] was “inactive” each time.
On to `CC[C@]1(O)C[C@H]2CN(CCC3=c4ccccc4=N[C]3[C@@](C(=O)OC)(c3cc4c(cc3OC)N(C)[C@H]3[C@@](O)(C(N)=O)[C@H](O)[C@]5(CC)C=CCN6CC[C@]43[C@@H]65)C2)C1`, for which the Potency in assay [1] is 0.0935 µM (active); in assay [7], 0.0053 µM (active); in assay [4], 0.132 µM (active); in assay [9], 0.0074 µM (active).
With `CNc1nc(-c2ccc3c(N)n[nH]c3c2)cc(N2C[C@@H](C(=O)NC3CCCCC3)CC[C@@H]2C)n1`, the Potency in [5] is 20.9 µM (active); in [6], 20.9 µM (active); in [8], 5.9 µM (active); in assay [2], 6.62 µM (active); in assay [3], 18.7 µM (active); in assay [9], 23.5 µM (active).
On to `C[C@H]1[C@H](O)O[C@@H]2O[C@@]3(C)CC[C@@H]4[C@H](C)CC[C@@H]1[C@@]24OO3`, for which the Potency in assay [5] was 3.72 µM (active); in assay [6] it was 3.72 µM (active); in assay [8], 1.48 µM (active); in assay [2], 2.35 µM (active).
As for `CCn1c(-c2nonc2N)nc2cncc(CNC3CCNCC3)c21`, in assay [1], the Potency result is “inactive”. In addition, the Potency in assay [2] was 5.9 µM (active); in [3] it was 4.18 µM (active).
For `C[C@@]1(c2cc(-c3cncnc3)c(F)cc2F)CCSC(N)=N1`, the Potency result in [1] and in assay [7] was “inactive” in each case. In assay [3], the Potency is 2.96 µM (active).
For the molecule `CO[C@@H]1C(N(C)C(=O)c2ccccc2)C[C@H]2O[C@]1(C)n1c3ccccc3c3c4c(c5c6ccccc6n2c5c31)C(=O)NC4=O` (stereo partly specified), the Potency was 13.2 µM (active) in [1], 2.64 µM (active) in [7], 3.72 µM (active) in assay [2] and 5.26 µM (active) in assay [4].
Turning to `CC(C)Oc1cc(Nc2nc(N[C@@H](C)c3ccc(F)cn3)ncc2Cl)[nH]n1`, the Potency is 7.43 µM (active) in [5]; 14.8 µM (active) in assay [6]; 7.43 µM (active) in assay [8]; 8.33 µM (active) in assay [7]; 6.62 µM (active) in assay [2]; 7.43 µM (active) in assay [3]. Also, in assay [9], the Potency is 16.6 µM (active). Moreover, the Potency result in assay [4] was “inactive”.
Regarding `CC(C)(C)c1nc(-c2cccc(NS(=O)(=O)c3c(F)cccc3F)c2F)c(-c2ccnc(N)n2)s1`, the Potency in assay [1] was 5.9 µM (active); in assay [2], 5.9 µM (active); in [4] it was 13.2 µM (active); in assay [9], 3.32 µM (active). Further, in assay [7], the Potency entry was “inactive”.
For the molecule `COc1cc2c(cc1OC)CC(=O)N(CCCN(C)C[C@H]1Cc3cc(OC)c(OC)cc31)CC2`, the Potency entry in assay [5], in assay [6], in assay [3] and in assay [9] was “inactive” each time. The Potency in assay [4] was 11.8 µM (active).
In the case of `CC1=C(CC(=O)O)c2cc(F)ccc2C1=Cc1ccc(S(C)=O)cc1` (stereo unspecified), the Potency in assay [6] is 0.935 µM (active); in assay [8] it was 7.43 µM (active); in [7], 18.7 µM (active); in assay [2], 20.9 µM (active). Besides, the Potency result in assay [4] was “inactive”.
On to `N[C@@H](CC(=O)N1CCn2c(nnc2C(F)(F)F)C1)Cc1cc(F)c(F)cc1F`, for which the Potency result in assay [5], in [3], in assay [4] and in [9] was “inactive” each time. Further, the Potency in assay [2] is 3.72 µM (active).
